From PubChem BioAssay AID1259417 (TB Discovery Research, Infectious Disease Research Institute, 2018)
Hit rate of the full screen: of about 1,100 compounds, about 760 (69%) were called active. How the calls were made is not given here. So high a share suggests a set chosen from earlier hits. The list shows a part of the results.

Assay: M. tuberculosis growth inhibition, HTS (AID 1259417);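 further: bacteria grown with compound for 5 days at 37 °C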
Details: stronger effect = higher value, concentration not given here
[1] = M. tuberculosis DsRed fluorescence growth inhibition
[2] = M. tuberculosis growth inhibition

SMILES | inhibition [1] | inhibition [2]
Cc1ccc(NC(=O)c2ccc(OCC(=O)OC3CCCCC3)cc2)cc1 | 53.4% (active) | 78.1%
N#Cc1cc2c(nc1SCC(=O)OCc1ccccc1)CCC2 | 99.7% (active) | 99.7%
Cc1ccc(C(=O)Nc2sc(C)c(C)c2C(N)=O)cc1I | 3.89% (inactive) | -13.1%
O=C(Oc1ccc(Cl)cc1)c1ccc(S(=O)(=O)c2ccc(Cl)cc2)cc1 | 55.3% (active) | 74.8%
O=C(Nc1nnc(-c2ccc(Br)cc2)o1)c1ccc(Cl)s1 | 32.9% (active) | 79.2%
COc1ccc(C)cc1NC(=O)c1ccc(Cc2ccc(C)cc2)o1 | 98.3% (active) | 101%
CC(C)OC(=O)COc1ccc2cc(-c3ccccc3)c(=O)oc2c1 | 61.1% (active) | 80.6%
CC1(C)CC(=O)C2=C(C1)OC(N)=C([N+](=O)[O-])C2c1ccc(C#N)s1 (centres undefined) | 10.4% (active) | 32.4%
Cc1cc(OCCn2ccnc2)ccc1Cl | 89.5% (active) | 90.8%
O=C1c2ccccc2C(=O)N1CCCCN(C(=O)c1cc([N+](=O)[O-])cc([N+](=O)[O-])c1)c1ccc(Cl)cc1 | 97.2% (active) | 92.5%
c1ccc2sc(NC3=NCN(Cc4ccc5c(c4)OCO5)CN3)nc2c1 | 17.9% (active) | 69.1%
CCOc1ccc(C(=O)Nc2nnc(-c3ccccn3)o2)cc1 | 3.93% (inactive) | -4.77%
Cc1ccc(Oc2cc(NC(=O)CCCn3nc(C)c([N+](=O)[O-])c3C)cc([N+](=O)[O-])c2)cc1 | 0.414% (inactive) | -13.5%
O=C(Nc1ccc(F)c(Cl)c1)C12CC3CCC(CC(C3)C1)C2 | 100% (active) | 97.2%
Nc1ccccc1NCCOc1ccccc1 | 98.3% (active) | 98.7%
COc1ccc(CCNC(=S)N2CCN(CC=Cc3ccccc3)CC2)cc1OC | 20.3% (inactive) | 12.5%
Cc1cccc(C(=O)N2N=C(c3ccc(Br)cc3)CC2(O)C(F)(F)F)c1 (centres undefined) | 12.2% (active) | 41%
COc1ccccc1C(=O)Nc1sc2c(c1C(=O)NCc1ccco1)CCC2 | 3.89% (inactive) | -6.54%
CCOC(=O)c1cc(-c2csc(-c3ccc(C(F)(F)F)cc3)n2)on1 | 63.4% (active) | 83.4%

SMILES | inhibition [1] | inhibition [2]
O=C(C1CCN(c2nnc(-n3cccc3)s2)CC1)N1CCc2ccccc2C1 | 70.1% (active) | 84.1%
O=C(CSc1nc2cc(Cl)ccc2o1)NCCc1ccccc1 | 85.8% (active) | 53%
CCC1=NN(C(=O)c2ccncc2)C(O)(c2ccc(Br)cc2)C1 (centres undefined) | 97.9% (active) | 93.4%
O=C(C=Cc1cccc(C(F)(F)F)c1)Nc1cccc(Br)c1 | 9.1% (inactive) | 9.88%
CCOc1cc(CNC23CC4CC(CC(C4)C2)C3)ccc1OCc1cccs1 | 99.7% (active) | 95.9%
Cc1ccc(-c2nsc(SCC(=O)Nc3ccc4c(c3)OCO4)n2)cc1 | 9.75% (inactive) | 1.51%
COc1ccc(OC(C)C(=O)Nc2ccc(Cl)cc2C)cc1 (centres undefined) | 1.5% (inactive) | -1.86%
O=C(CC12CC3CC(CC(C3)C1)C2)Nc1ccc(N2CCOCC2)c(Cl)c1 | 33.8% (active) | -14.8%
Clc1ccc(OCCCn2ccnc2)cc1Cl | 98.6% (active) | 99.3%
CCC(=O)Oc1cccc2ccc(C=Cc3ccccc3F)nc12 | 92.1% (active) | 87.6%
CCOC(=O)Cn1cc(C#N)c2cccc(CC)c21 | 14.1% (active) | 56.3%
Cc1ccc(-c2nnc(NC(=O)c3nc4ccccc4s3)o2)c(C)c1 | 21.8% (active) | 89.7%
Cc1ccc2nc(NCc3ccccc3)[nH]c2c1 | 43% (active) | 23.1%
COC(=O)CSc1nnc(-c2ccc(OC)cc2OC)o1 | 85.8% (active) | 94.2%
O=C(NC12CC3CC(CC(C3)C1)C2)N1CCN(c2cccc(C(F)(F)F)c2)CC1 | 100% (active) | 94.4%
CCc1ccc(Nc2nnc(SCC(=O)Nc3cccnc3Cl)s2)cc1 | 7.74% (inactive) | 23.1%
O=C(c1cccs1)N(CCCn1ccnc1)c1nc2c(Cl)cccc2s1 | 91.1% (active) | 98.4%
COC(=O)CSc1ncnc2c1nnn2Cc1ccc(F)cc1 | 99.8% (active) | 99.8%
COc1ccc(OCC(=O)Nc2cccc(Cl)c2)cc1 | 6.16% (inactive) | -19%

SMILES | inhibition [1] | inhibition [2]
Cc1ccccc1C(=O)Nc1nnc(-c2ccc(Cl)cc2)o1 | 83.5% (active) | 90.7%
NC(=O)C1CCN(C2=NC(=O)C(=Cc3ccc(Cl)cc3Cl)S2)CC1 | 100% (active) | 99.1%
O=C(c1ccc(Cl)cc1)C1CCCN(Cc2cnn(-c3ccccc3)c2)C1 (centres undefined) | 1.81% (inactive) | -16.6%
COc1cc2cc(-c3nc4ccccc4[nH]3)c(N)nc2cc1OC | 93.9% (active) | 94%
O=C(Nc1nnc(-c2ccc3c(c2)CCCC3)o1)c1ccccc1Br | 2.76% (inactive) | -9.29%
Cc1cc(OCc2nnc(SCC(=O)OC3CCCCC3)o2)ccc1Cl | 94% (active) | 94.6%
Cc1ccc2c(c1)c1ncnc(N3CCc4ccccc4C3)c1n2C | 99.1% (active) | 100%
COC(=O)C(CC(=O)c1ccc(Br)cc1)n1ccnc1 (centres undefined) | 100% (active) | 100%
Clc1ccc(OCCCCn2ccnc2)c(Br)c1 | 98.8% (active) | 99.3%
CCCCOc1ccc(C(=O)Nc2nnc(-c3ccncc3)o2)cc1 | 18.1% (active) | 42.4%
O=C(COc1ccc2c(-c3ccccc3)cc(=O)oc2c1)OC1CCCCC1 | 11.7% (active) | 53.3%
CCOC(=O)c1c(NC(=O)c2ccc([N+](=O)[O-])c(C)c2)sc(C)c1-c1ccccc1 | 2.11% (inactive) | -28.3%
CCOC(=O)COc1cc2c3c(c(=O)oc2cc1C)CCCC3 | 43% (active) | 89.3%
Cc1ccc(-c2nnc(NC(=O)c3ccccc3Br)o2)c(C)c1 | 6.55% (inactive) | 19.3%
CCCS(=O)(=O)c1nnnn1-c1cccc(OC)c1 | 101% (active) | 100%
COc1ccc(N2C(=O)C(F)(F)C2c2ccccc2F)cc1 (centres undefined) | 33.6% (active) | 75.8%
Cc1nc2c(-c3ccc(Cl)cc3)cnn2c(N)c1-c1ccccc1 | 13.8% (inactive) | -1.8%
O=S1(=O)C=CC2ON=C(c3ccc(Cl)cc3)C21 (centres undefined) | 100% (active) | 98.3%
CCOC(=O)COc1ccc2c(C)c(CC(=O)OC)c(=O)oc2c1 | 11.2% (active) | 54.4%
